This is one part of a sample in which hits are shown more often than they occur.
RmlCD inh mix – inhibitors of RmlC and RmlD coupled enzymes; inhibition, % at 5.5 µM; AID 1532; 110,000 tested, 0.39% active; RmlC/RmlD coupled enzyme inhibition, 384-well mixture HTS; in the data active = inhibition above about 30%, passing the limit was not always enough; inconclusive = no clear call, values can overlap the other calls
HIV RNase H inh-1 – inhibitors of HIV-1 reverse transcriptase RNase H; RT-RNase H RNA/DNA duplex cleavage, fluorescence; 65,000 tested, 1.9% active; P04585; inhibition, % at 10 µM; in the data active = inhibition above about 50%
HIV RNase H inh-2 – confirmation of HIV-1 reverse transcriptase RNase H inhibitors; shares compounds with HIV RNase H inh-1; Recombinant RT RNase H, fluorescent RNA/DNA duplex cleavage; inhibition, % at 10 µM; 1,000 tested, 39% active; AID 651; in the data active = inhibition above about 48%; inconclusive = no clear call, values can overlap the other calls
Starred values were filed as active, the others as inactive.

Screening CC1=C(C(=O)Nc2ccc(Cl)cc2)C(c2ccncc2)C(C#N)=C(SCC(N)=O)N1 (configuration not stated) returned RmlCD inh mix -10.0.
Screening COc1ccc2cc3cc(C(=O)Nc4ccc5c(c4)OCO5)oc3nc2c1 returned RmlCD inh mix 1.9, HIV RNase H inh-1 62.5* and HIV RNase H inh-2 2.3.
Screening COc1ccc(S(=O)(=O)n2ccnc2)c2cccnc12 returned RmlCD inh mix -7.8 and HIV RNase H inh-1 -14.6.
Screening Cc1ccc(N(CC(=O)NCc2ccco2)S(=O)(=O)c2ccccc2)cc1 returned RmlCD inh mix 14.8 and HIV RNase H inh-1 19.4.
CCC1(C)Cc2ccccc2-c2nc(NCCO)n(-c3ccccc3)c(=O)c21 (configuration not stated) was read as RmlCD inh mix -0.6 and HIV RNase H inh-1 1.7.
`Cc1ccc(SCC(=O)NC(=O)NCc2ccco2)cc1C` gave RmlCD inh mix -3.4.
For CCOC(=O)c1cnn2c(C(F)(F)F)cc(-c3ccccc3)nc12 the results were RmlCD inh mix -14.1 and HIV RNase H inh-1 -10.3.
For O=c1c2ccccc2nc(-c2cccs2)n1-c1cnccn1 the results were RmlCD inh mix 3.1 and HIV RNase H inh-1 -5.5.
Screening Cc1cc(NC(=O)c2ccc3c(c2)C(=O)N(C)C3=O)no1 returned RmlCD inh mix 3.4.
`Nc1ccc2nc(-c3ccc(Cl)cc3)[nH]c2c1` gave RmlCD inh mix 8.8 and HIV RNase H inh-1 3.1.
For CCOC(=O)C1=C(C)N(c2ccccc2)C(=O)C1 the results were RmlCD inh mix -16.1.
`Cc1ccsc1/C=c1\sc2ncnn2c1=O` gave RmlCD inh mix -2.0 and HIV RNase H inh-1 1.6.
CC(=O)Oc1cccc2c1C(=O)c1c(OC(C)=O)cc(C(=O)O)cc1C2=O was read as RmlCD inh mix -11.0 and HIV RNase H inh-1 18.5.
COCCN(C(=O)C1CC1)c1nnc(-c2ccc(C)cc2)s1 was read as RmlCD inh mix -4.2.
Screening CCOc1ccc(CSC2=NCCN2)cc1Cl returned RmlCD inh mix inconclusive and HIV RNase H inh-1 -3.6.
For Cc1cc(C)c2c(n1)nn1c(N3CCN(c4ccccc4)CC3)cc(C)nc21 the results were RmlCD inh mix -27.5 and HIV RNase H inh-1 14.7.
`C=CCOc1ccc2cccc(/C=N/NC(=O)c3cc4cc([N+](=O)[O-])ccc4s3)c2c1` gave RmlCD inh mix -0.6.
Cc1cc(C)c2c(=O)n(CC(=O)N3CCC(Cc4ccccc4)CC3)sc2n1 was read as HIV RNase H inh-1 78.6* and HIV RNase H inh-2 10.4.
Screening Cc1cccn2c(=O)c(C=NCc3ccco3)c(Nc3ccc(Cl)cc3)nc12 returned HIV RNase H inh-1 3.6.
`Cc1cccc(NC(=O)CSc2nc3ccccc3o2)c1` gave RmlCD inh mix -12.8.
For CCCn1c(=O)c(C(=O)NCc2ccncc2)c(O)c2ccccc21 the results were RmlCD inh mix 3.5 and HIV RNase H inh-1 -29.5.
For CC1=CC2=NC(=O)CC(C)(C(=O)N(CC(=O)NC(C)(C)C)C3CCCC3)N2C=C1 (configuration not stated) the results were RmlCD inh mix 5.6 and HIV RNase H inh-1 -1.1.
Screening N#Cc1ccc(OCc2nnc(SCC(=O)N3CCCc4ccccc43)n2-c2ccccc2)cc1 returned RmlCD inh mix 2.8, HIV RNase H inh-1 88.4* and HIV RNase H inh-2 48.8.
Screening CCN(CC)S(=O)(=O)c1ccc2oc(SCC3CN=C(c4ccc(OC)cc4)S3)nc2c1 (configuration not stated) returned RmlCD inh mix 5.5, HIV RNase H inh-1 58.6* and HIV RNase H inh-2 6.2.
O=C(NCCCN1CCN(c2ccccc2F)CC1)Nc1ccc(F)cc1 was read as RmlCD inh mix 5.1 and HIV RNase H inh-1 -2.7.
O=C(c1coc(=O)c(Br)c1)N1CCOCC1 was read as RmlCD inh mix 14.8, HIV RNase H inh-1 61.5* and HIV RNase H inh-2 47.6.
`CCC(C)c1ccc2oc(-c3ccc(NC(=O)c4ncn[nH]4)cc3)nc2c1` (configuration not stated) gave RmlCD inh mix -111.3, HIV RNase H inh-1 64.3* and HIV RNase H inh-2 71.0*.
Screening CC(=O)c1cccc(NC(=O)CSc2nnc(-c3ccc(S(=O)(=O)N4CCCC4)cc3)o2)c1 returned RmlCD inh mix 6.7 and HIV RNase H inh-1 20.9.
`Cc1cc(C)c2[nH]c(=O)c(=O)[nH]c2c1` gave RmlCD inh mix -4.5 and HIV RNase H inh-1 9.7.
`Cc1ccccc1NC(=O)c1c(O)c2cccc3c2n(c1=O)CCC3` gave HIV RNase H inh-1 0.7.
Screening CCOC(=O)c1cc(-c2nnc(SCC(=O)Nc3ccc(F)cc3)o2)c(C)nc1C returned RmlCD inh mix -6.8, HIV RNase H inh-1 70.1* and HIV RNase H inh-2 2.5.
`CCCCN1C(=O)/C(=C2\SC(N3CCCCC3)=NC2=O)c2ccccc21` gave RmlCD inh mix -21.4, HIV RNase H inh-1 86.2* and HIV RNase H inh-2 25.0.
O=C1OC(Nc2ccc(Br)cc2F)c2ccccc21 (configuration not stated) was read as RmlCD inh mix -13.9 and HIV RNase H inh-1 -0.5.
For CCn1c(N)c(C(=O)NCC2CCCO2)sc1=S (configuration not stated) the results were RmlCD inh mix 26.1 and HIV RNase H inh-1 -3.2.
For Nc1ccc(-c2nc3ccccc3[nH]2)cc1 the results were RmlCD inh mix 18.8 and HIV RNase H inh-1 -0.8.
COc1ccc(Cn2nnnc2CN(Cc2cc3cccc(C)c3[nH]c2=O)C2CCCC2)cc1 was read as RmlCD inh mix -4.8 and HIV RNase H inh-1 2.8.
`CCn1c(O)c(/C=N/n2cnnc2)sc1=S` gave RmlCD inh mix -86.3, HIV RNase H inh-1 61.0* and HIV RNase H inh-2 0.1.
`Nc1nc(NC(=O)c2cccc(S(=O)(=O)N3CCCCCC3)c2)nc(-c2ccccc2)n1` gave RmlCD inh mix 6.2, HIV RNase H inh-1 66.3* and HIV RNase H inh-2 9.0.
For Cc1[nH]c(=S)c(C#N)c(C)c1C(=O)Nc1ccccc1 the results were RmlCD inh mix -8.4.
`Cc1ccc(-c2csc(NC(=O)c3cccc(N4C(=O)CCC4=O)c3)n2)o1` gave RmlCD inh mix -5.5, HIV RNase H inh-1 57.5* and HIV RNase H inh-2 24.2.
COc1ccc2nc3oc(C(=O)Nc4ccc(OC)c(OC)c4)cc3cc2c1 was read as RmlCD inh mix 23.9.
For O=[N+]([O-])c1nn(-c2ccccc2)n(O)c1=NCc1ccc2c(c1)OCO2 the results were RmlCD inh mix 7.4.
c1ccc(Cc2nnc3sc(-c4ccc5c(c4)OCO5)nn23)cc1 was read as RmlCD inh mix -11.9, HIV RNase H inh-1 85.1* and HIV RNase H inh-2 49.3.
CCOC(=O)c1cc2sccc2n1CC(=O)N1c2ccccc2CC1C (configuration not stated) was read as RmlCD inh mix 7.8, HIV RNase H inh-1 56.8* and HIV RNase H inh-2 inconclusive.
CCOc1ccc(-c2nc(S(=O)(=O)c3ccccc3)c(NCc3cccnc3)o2)cc1 was read as RmlCD inh mix -0.7 and HIV RNase H inh-1 0.0.
COc1cccc(CN(C)C(=O)c2ccc(S(=O)(=O)N3CCCC3)cc2)c1OC was read as RmlCD inh mix -14.7 and HIV RNase H inh-1 3.4.
Screening CCOc1cc(C2C(C(=O)O)c3cc(OCC)c(OCC)cc3C(=O)N2C)ccc1O (configuration not stated) returned RmlCD inh mix -36.2 and HIV RNase H inh-1 -18.6.
Cc1sc2nc(C(C)Nc3ccccc3N3CCOCC3)[nH]c(=O)c2c1C (configuration not stated) was read as RmlCD inh mix -15.1, HIV RNase H inh-1 65.0* and HIV RNase H inh-2 78.3*.

Screens from PubChem.
